Here are results for 33 compounds from PubChem BioAssay.

Assay [1] deals with Serine protease HTRA1 (Homo sapiens) (UniProt Q92743). Description: confirming inhibition of human HTRA1 – biochemical, fluorescence polarization, confirmation (AID 540248;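 active = mean inhibition over three repeats above a set limit taken from the earlier primary screen, cut at about 37% in these data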;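 also: 0% = HTRA1 with DMSO and 100% = wells lacking HTRA1; inhibitors block probe binding so polarization drops and inhibition rises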). The note with it: recombinant HTRA1, FP-rhodamine activity-based probe, at 5.96 µM, active compounds read high. A general note: Polarisation of emitted light reports the rotation of a fluorescent probe.
Assay [2] deals with transactivating tegument protein VP16 (Human herpesvirus 1). In words: compounds suppressing VP16-driven luciferase signal – cell-based, luminescence, single concentration, counter-screen for SRC2 inhibitor project (AID 652007; in the data active = inhibition above about 36%). The note with it: cell-based VP16 transactivation luciferase reporter, at 8.9 µM, active compounds read high. Background: The purpose of a counterscreen is to sort out artefacts and off-target activity.

Assay [3] has as its target Nuclear receptor coactivator 2 (Homo sapiens) (UniProt Q15596). Description: inhibition of GAL4-SRC2 driven luciferase expression – cell-based, luminescence, HEK293, triplicate, confirmation (AID 652008;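 active = mean inhibition above 46.5%, the solvent-only control mean plus 3 SD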;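 also: 0% = DMSO-treated cells and 100% = Gossypol at 36 µM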). The note with it: HEK293 GAL4-SRC2 luciferase reporter, at 8.9 µM, active compounds read high. A general note: A reporter such as luciferase makes a cellular process visible.

The target in assay [4] is Photoreceptor-specific nuclear receptor (Homo sapiens) (UniProt Q9Y5X4). Description: corepressor-releasing ligands of human NR2E3 – biochemical, TR-FRET, confirmation (AID 2379; in the data active = activation above about 20%). The note with it: cell-free NR2E3 corepressor release, 5 h, at 3.98 µM, active compounds read high.
Assay [5] concerns the target Peroxisome proliferator-activated receptor gamma (Homo sapiens) + Nuclear receptor corepressor 2 (Homo sapiens) (UniProt P37231+Q9Y618). Description: agonists of PPARg-NCOR2 corepressor interaction, counter-screen for NR2E3 agonist project, biochemical, TR-FRET (AID 504787; in the data active = inhibition above about 20%;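 also: 0% = DMSO vehicle and 100% = wells without protein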). The following applies: TR-FRET PPARg-NCOR2 coregulator interaction, at 3.98 µM, active compounds read high.

Assay [6] addresses Glutathione S-transferase omega-1 (Homo sapiens) (UniProt P78417). Description: recombinant GSTO1 blockers, retest – biochemical, fluorescence polarization, triplicate, counter-screen for RBBP9 inhibitor project, confirmation (AID 2176;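 active = inhibition above the primary screen's cutoff, its mean inhibition plus 3 SD, cut at about 35% in these data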;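 also: loss of polarization as inhibitors block binding of rhodamine sulfonate ester activity probe; 0% = GSTO1 with DMSO and 100% = wells lacking GSTO1 enzyme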). The note with it: recombinant GSTO1, probe fluorescence polarization; at 5.96 µM; active compounds read high.
Assay [7] in a line: VP16-driven transactivation reporter suppression – cell-based, luminescence, HEK293, counter-screen for COUP-TFII antagonist project (AID 687007; in the data active = inhibition above about 13%). The following applies: HEK293 Gal4-VP16 luciferase reporter, at 8.5 µM, active compounds read high.
The target of assay [8] is COUP transcription factor 2 (Homo sapiens) (UniProt P24468). Description: retest of COUP-TFII reporter suppressors – cell-based, luciferase reporter, HEK293, triplicate, confirmation (AID 687008;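 active = mean inhibition over three repeats above a set limit taken from the earlier primary screen, cut at about 38% in these data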;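 also: 100% = cells given the luciferase reporter alone without the COUP-TF2 vector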). The note with it: HEK293 NGFI-A luciferase reporter, luminescence; at 8.5 µM; active compounds read high.
Assay [9] deals with Lytic switch protein BZLF1 (Epstein-Barr virus (strain B95-8)) (UniProt P03206). In words: blockers of Zta-ZRE DNA complex – biochemical, fluorescence polarization, triplicate, confirmation (AID 2361;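 active = mean inhibition across triplicate runs above the hit threshold derived for the original primary screen, cut at about 33% in these data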;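 also: 0% = Zta with DMSO and 100% = wells lacking Zta protein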). The following applies: Zta-ZRE DNA binding, at 11.1 µM, active compounds read high.
The test system of assay [10] is Epstein-Barr virus nuclear antigen 1 (EBNA-1), Human herpesvirus 4. In words: blockers of EBV EBNA-1 binding to DNA – biochemical, fluorescence polarization, counter-screen for ZTA inhibitor project (AID 2362; call rule not given here). The following applies: EBNA-1 DNA binding, at 14.8 µM, active compounds read high.
Assay [11] deals with Oxytocin receptor (Homo sapiens) (UniProt P30559). Description: oxytocin receptor activation, retest of hits – fluorescence, CHO-OTR cells, triplicate, confirmation (AID 434963).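 Also: peak over minimum fluorescence ratio per well during a 100 second FLIPR read; 0% = DMSO alone and 100% = oxytocin high control.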 The following applies: Fluo-8 calcium fluorescence, agonist, at 3 µM, active compounds read high.
The target of assay [12] is Vasopressin V1a receptor (Homo sapiens) (UniProt P37288). Description: activators of vasopressin V1R in CHO cells – cell-based, triplicate, fluorescence, counter-screen for OXTR agonist project (AID 434991;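 active = mean activation over triplicate exceeds the hit threshold set in the earlier primary screen, cut at about 20% in these data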;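 also: peak over basal fluorescence ratio within a 100 second read; 0% = DMSO alone and 100% = 3 nM vasopressin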). The following applies: Fluo-8 calcium fluorescence, at 3 µM, active compounds read high.
For assay [13], the target named is Platelet-activating factor acetylhydrolase (Homo sapiens) (UniProt Q13093). In words: inhibition of plasma PAF acetylhydrolase – biochemical, fluorescence polarization, human, confirmation (AID 463230;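 active = mean inhibition of the triplicate above the hit cutoff set for the earlier primary screen, cut at about 25% in these data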;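 also: 0% = enzyme with DMSO and 100% = wells lacking pPAFAH enzyme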). The note with it: recombinant pPAFAH, FP-Rh probe fluorescence polarization; at 3.39 µM; active compounds read high.
In assay [14] the target is Galanin receptor type 2 (Homo sapiens) (UniProt O43603). Description: blockers of human galanin receptor 2 – cell-based, confirmation (AID 866; in the data active = inhibition above about 27%;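 also: cells stimulated with galanin at about its EC80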). The following applies: GALR2-expressing cells, antagonist mode, at 4 µM, active compounds read high.
Assay [15] is described as follows: nonspecific BLA reporter inhibition – CHO NFAT-bla cells, FRET readout, counter-screen for GALR2 antagonist project, confirmation (AID 867;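 active = inhibition above the mean inhibition across tested compounds plus 3 SD, cut at about 27% in these data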;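 also: 0% = 500 nM thapsigargin stimulated wells and 100% = unstimulated BSA only wells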). The note with it: beta-lactamase FRET, thapsigargin-stimulated, at 4.2 µM, active compounds read high.
The target in assay [16] is (Lyso)-N-acylphosphatidylethanolamine lipase (Mus musculus) (UniProt Q8VD66). Description: mouse ABHD4 hydrolase blockers, triplicate – biochemical, fluorescence polarization, confirmation (AID 720658;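 active = mean inhibition across replicates above the hit cutoff set in the primary screen, cut at about 30% in these data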;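 also: 0% = wild-type ABHD4 with DMSO and 100% = catalytically dead S159A mutant with DMSO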). The note with it: purified mABHD4, FP-Rh probe fluorescence polarization; at 8.92 µM; active compounds read high.

Each structure is given as a SMILES string. Unmarked numbers belong to inactive results. Some of the results follow. The source made the active and inactive calls.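 The calls were made as follows, unless noted: active = mean activation above about 20% derived from the earlier single-dose screen (limit read from the data); inactive = the rest.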

Photoreceptor-specific nuclear receptor (Homo sapiens), sequence (Q9Y5X4 whole entry, looked up): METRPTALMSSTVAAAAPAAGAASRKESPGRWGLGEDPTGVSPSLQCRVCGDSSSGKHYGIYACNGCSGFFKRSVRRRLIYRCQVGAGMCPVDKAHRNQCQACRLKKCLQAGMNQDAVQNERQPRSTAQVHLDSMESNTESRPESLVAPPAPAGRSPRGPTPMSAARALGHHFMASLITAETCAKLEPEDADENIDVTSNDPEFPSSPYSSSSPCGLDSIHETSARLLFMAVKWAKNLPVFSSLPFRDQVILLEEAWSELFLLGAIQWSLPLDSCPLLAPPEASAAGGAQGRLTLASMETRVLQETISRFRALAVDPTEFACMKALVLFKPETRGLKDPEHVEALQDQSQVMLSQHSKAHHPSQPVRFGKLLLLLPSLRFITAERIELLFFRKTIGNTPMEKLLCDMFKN
Oxytocin receptor (Homo sapiens), sequence (P30559 whole entry, looked up): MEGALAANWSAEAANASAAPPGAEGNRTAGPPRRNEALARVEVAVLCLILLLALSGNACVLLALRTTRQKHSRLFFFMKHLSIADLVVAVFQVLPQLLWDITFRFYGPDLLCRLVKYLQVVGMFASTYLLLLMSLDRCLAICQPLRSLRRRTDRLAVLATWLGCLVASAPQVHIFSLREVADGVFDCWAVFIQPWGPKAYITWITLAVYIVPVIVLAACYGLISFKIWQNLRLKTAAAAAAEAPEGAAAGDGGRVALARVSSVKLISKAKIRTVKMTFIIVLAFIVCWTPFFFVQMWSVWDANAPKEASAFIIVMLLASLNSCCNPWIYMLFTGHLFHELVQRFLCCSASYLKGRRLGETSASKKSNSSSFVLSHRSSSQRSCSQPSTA
Vasopressin V1a receptor (Homo sapiens), sequence (P37288 whole entry, looked up): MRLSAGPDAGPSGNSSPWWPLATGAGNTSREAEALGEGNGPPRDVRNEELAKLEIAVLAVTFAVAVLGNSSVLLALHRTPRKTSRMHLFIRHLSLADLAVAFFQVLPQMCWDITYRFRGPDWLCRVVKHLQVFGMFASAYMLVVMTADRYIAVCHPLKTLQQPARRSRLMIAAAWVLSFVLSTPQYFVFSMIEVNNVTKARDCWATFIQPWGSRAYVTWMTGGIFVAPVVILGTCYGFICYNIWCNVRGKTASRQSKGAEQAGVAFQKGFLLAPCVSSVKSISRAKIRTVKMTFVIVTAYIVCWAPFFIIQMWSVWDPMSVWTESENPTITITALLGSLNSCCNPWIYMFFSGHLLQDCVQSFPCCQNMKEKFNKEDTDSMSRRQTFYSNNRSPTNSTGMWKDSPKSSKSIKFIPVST
Peroxisome proliferator-activated receptor gamma (Homo sapiens) + Nuclear receptor corepressor 2 (Homo sapiens), sequence (P37231 whole entry, looked up): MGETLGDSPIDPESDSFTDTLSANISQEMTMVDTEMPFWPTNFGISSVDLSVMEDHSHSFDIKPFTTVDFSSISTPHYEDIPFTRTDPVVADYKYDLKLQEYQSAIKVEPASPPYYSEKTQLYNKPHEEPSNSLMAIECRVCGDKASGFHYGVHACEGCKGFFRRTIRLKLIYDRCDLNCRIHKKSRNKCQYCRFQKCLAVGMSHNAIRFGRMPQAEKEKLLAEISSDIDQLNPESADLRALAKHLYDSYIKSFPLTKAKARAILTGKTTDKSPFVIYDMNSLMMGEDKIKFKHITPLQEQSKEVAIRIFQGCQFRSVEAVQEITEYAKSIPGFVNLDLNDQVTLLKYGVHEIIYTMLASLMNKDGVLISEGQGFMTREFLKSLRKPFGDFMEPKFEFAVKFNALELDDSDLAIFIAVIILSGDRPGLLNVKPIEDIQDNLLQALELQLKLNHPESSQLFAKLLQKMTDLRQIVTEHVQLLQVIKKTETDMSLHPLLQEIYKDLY
Peroxisome proliferator-activated receptor gamma (Homo sapiens) + Nuclear receptor corepressor 2 (Homo sapiens), sequence (Q9Y618 whole entry, looked up): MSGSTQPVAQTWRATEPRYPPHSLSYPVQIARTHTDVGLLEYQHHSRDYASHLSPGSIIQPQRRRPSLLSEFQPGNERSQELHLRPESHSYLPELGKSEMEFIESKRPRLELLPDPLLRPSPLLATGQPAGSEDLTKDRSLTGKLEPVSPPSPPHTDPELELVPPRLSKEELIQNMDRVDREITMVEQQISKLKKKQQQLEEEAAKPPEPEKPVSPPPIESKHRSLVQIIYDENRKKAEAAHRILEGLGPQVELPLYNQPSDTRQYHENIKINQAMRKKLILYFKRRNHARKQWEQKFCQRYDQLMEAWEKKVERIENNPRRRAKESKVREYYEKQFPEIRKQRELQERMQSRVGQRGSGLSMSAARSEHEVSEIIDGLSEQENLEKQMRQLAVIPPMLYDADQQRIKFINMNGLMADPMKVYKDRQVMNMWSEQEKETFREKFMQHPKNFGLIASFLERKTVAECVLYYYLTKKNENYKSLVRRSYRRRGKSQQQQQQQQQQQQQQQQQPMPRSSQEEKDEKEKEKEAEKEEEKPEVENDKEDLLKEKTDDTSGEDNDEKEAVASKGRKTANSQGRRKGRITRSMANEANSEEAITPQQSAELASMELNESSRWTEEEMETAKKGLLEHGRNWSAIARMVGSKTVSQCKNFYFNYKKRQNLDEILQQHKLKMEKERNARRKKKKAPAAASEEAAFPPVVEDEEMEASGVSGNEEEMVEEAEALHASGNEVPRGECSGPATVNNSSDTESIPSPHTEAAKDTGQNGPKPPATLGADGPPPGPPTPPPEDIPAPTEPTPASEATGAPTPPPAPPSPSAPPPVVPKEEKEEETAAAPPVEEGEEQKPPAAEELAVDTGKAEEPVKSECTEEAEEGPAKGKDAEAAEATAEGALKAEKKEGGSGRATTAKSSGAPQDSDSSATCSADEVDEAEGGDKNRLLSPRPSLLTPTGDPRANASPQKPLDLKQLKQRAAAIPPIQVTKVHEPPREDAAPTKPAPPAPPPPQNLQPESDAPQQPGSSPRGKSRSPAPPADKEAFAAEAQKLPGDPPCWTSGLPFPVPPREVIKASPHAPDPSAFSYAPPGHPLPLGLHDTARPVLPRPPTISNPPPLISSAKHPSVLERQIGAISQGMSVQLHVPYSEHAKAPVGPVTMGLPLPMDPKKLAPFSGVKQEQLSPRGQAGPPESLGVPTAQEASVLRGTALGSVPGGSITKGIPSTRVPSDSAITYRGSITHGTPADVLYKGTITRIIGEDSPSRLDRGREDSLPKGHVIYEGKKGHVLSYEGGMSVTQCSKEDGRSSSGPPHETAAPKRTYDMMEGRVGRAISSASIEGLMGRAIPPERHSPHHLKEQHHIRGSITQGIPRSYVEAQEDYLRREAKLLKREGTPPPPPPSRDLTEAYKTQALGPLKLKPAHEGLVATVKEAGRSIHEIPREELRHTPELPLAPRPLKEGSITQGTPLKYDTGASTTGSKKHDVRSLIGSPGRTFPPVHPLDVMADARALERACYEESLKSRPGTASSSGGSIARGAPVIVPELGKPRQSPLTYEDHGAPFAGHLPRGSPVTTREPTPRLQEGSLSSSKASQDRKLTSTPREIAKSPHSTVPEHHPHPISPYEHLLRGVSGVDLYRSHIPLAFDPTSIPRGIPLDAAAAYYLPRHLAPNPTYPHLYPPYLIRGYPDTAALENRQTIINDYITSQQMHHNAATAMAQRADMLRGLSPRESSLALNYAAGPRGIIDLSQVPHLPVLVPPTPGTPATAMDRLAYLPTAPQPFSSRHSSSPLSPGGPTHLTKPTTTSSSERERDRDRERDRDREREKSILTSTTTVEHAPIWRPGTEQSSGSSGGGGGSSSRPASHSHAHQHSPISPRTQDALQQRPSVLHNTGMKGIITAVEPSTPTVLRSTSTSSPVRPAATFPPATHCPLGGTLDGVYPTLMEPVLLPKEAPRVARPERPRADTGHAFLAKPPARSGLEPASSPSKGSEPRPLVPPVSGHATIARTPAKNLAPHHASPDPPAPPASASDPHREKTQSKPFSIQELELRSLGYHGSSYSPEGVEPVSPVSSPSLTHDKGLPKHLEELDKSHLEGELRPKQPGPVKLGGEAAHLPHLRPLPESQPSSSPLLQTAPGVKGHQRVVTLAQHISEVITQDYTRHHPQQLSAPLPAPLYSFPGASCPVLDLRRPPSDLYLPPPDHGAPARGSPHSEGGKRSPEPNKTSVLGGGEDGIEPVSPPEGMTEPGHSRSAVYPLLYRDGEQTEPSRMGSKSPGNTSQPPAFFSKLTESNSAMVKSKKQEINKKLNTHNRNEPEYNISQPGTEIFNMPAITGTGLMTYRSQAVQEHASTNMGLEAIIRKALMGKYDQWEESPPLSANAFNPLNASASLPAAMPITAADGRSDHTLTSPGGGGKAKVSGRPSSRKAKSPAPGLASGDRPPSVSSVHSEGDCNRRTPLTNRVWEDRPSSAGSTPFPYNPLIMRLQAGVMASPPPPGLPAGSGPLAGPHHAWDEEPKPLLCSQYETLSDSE
Glutathione S-transferase omega-1 (Homo sapiens), sequence (P78417 whole entry, looked up, the tested form may be a part): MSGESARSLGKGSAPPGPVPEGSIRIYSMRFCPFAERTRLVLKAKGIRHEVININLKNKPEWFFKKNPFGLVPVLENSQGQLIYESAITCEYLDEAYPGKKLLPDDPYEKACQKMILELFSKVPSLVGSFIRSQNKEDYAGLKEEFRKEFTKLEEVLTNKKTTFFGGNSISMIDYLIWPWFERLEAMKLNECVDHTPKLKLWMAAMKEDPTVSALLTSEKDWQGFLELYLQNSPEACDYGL
Lytic switch protein BZLF1 (Epstein-Barr virus (strain B95-8)), sequence (P03206 whole entry, looked up): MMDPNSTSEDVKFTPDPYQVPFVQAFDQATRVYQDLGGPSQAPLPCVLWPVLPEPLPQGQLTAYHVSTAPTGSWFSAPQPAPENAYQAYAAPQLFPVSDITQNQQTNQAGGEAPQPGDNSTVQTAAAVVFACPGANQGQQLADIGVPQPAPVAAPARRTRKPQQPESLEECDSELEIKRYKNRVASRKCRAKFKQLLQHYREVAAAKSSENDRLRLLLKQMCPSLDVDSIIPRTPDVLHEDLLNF

With `Oc1ccc(CNc2ccccc2O)cc1`, the inhibition (commonly the drop in the measured response relative to a control, in per cent) in [1] was 29%.
Turning to `CC1=CC(C)(C)Nc2ccc(OC(=O)CN3C(=O)C4CCCCC4C3=O)cc21` (stereo not given), the inhibition is -22.9% in assay [2] and 27.4% in assay [3].
As for `COc1cccc(-n2c(=S)[nH]c3c(oc4ccccc43)c2=O)c1`, the activation (reported as inhibition) in assay [4] was 14.3%. Further, the inhibition in assay [5] was 8.55%.
The corresponding values for `COc1cc2[nH]c(=S)n(Cc3ccc(C)o3)c(=O)c2cc1OC` are -5.72% and -2.05%.
Consider `CCOC(=O)C1=C(c2ccc(OC)cc2)C(=O)c2ccccc2C1=O`, for which the inhibition in [6] is 8.3%; in [7], 80.8% (active); in [8] it was 93.5% (active).
As to `COc1ccc(N2CCN(C(=O)CN3C(=O)COc4ccccc43)CC2)cc1`, the inhibition is -8.37% in assay [9] and -9.94% in assay [10].
As to `C=CCOc1cccc(C2C(C(=O)c3ccc(C)o3)=C(O)C(=O)N2CCCn2ccnc2)c1` (stereo not given), the activation (reported as inhibition) in assay [4] is 9.01%. Further, in assay [5], the inhibition is 7.51%.
For the compound `Cn1cnc2c1c(=O)n(Cc1ccccc1C#N)c(=O)n2C`, the inhibition in [9] was -1.92%; in assay [10] it was -2.72%.
`CC1(C)Cc2ccccc2-c2[nH]c(=S)[nH]c(=O)c21`: the activation (reported as inhibition) in assay [4] was 28.7% (active). Moreover, the inhibition in assay [5] was 25.9% (active).
As for `CC1(C)CC[C@@]2(C(=O)O)C(C1)C1=CCC3[C@@]4(C)CC[C@H](O)C(C)(C)C4CC[C@@]3(C)[C@]1(C)C[C@H]2O` (stereo not given in full), the activation was 67.3% (active) in assay [11] and 1.34% in assay [12].
On to `CN(Cc1ccccc1)Cc1ccccc1F`, for which the activation (reported as inhibition) in assay [4] was -2.78%. In assay [5], the inhibition is -3.03%.
In the case of `CCC(=O)Nc1ccc(Nc2nc(Cl)nc(Nc3ccc(NC(=O)CC)cc3)n2)cc1`, the inhibition in assay [9] was -2.63%; in assay [10], 5.66%.
`CSc1nnc(SCc2nc3sc(C(=O)O)c(C)c3c(=O)[nH]2)s1`: the inhibition in assay [9] is 55.8% (active); in assay [10], 5.58%; in assay [13] it was 43.4% (active).
`Cc1ccc(N(Cc2cc(=O)[nH]c3ccccc23)C(=O)CCl)cc1`: the results for the inhibition in assay [6], in assay [2] and in assay [3] were 90% (active), 33.7% and 51.6% (active), respectively.
Consider `Cc1cccc(NC(=O)c2sc3nc(N4CCOCC4)c4c(c3c2N)CCCC4)c1`, for which the activation (reported as inhibition) in assay [4] is -1.32%. Also, in assay [5], the inhibition was -0.47%.
With `CCN1CCN(CCNC(=O)c2ccc(/C=C3/Sc4ccccc4N(Cc4cccc(C)c4)C3=O)cc2)CC1`, the figures for the inhibition in assay [9] and in assay [10] were 49.5% (active) and 1.16%, respectively.
Take `CCOc1cc(/C=C(\C#N)c2nc(-c3cccs3)c(NC(C)=O)s2)ccc1O`: the activation in [11] was 31.9% (active); in [12], 25.4% (active).
For `CN(C)CCCN(C(=O)c1ccc(S(=O)(=O)N2CCCCCC2)cc1)c1nc2ccc(Br)cc2s1` the same measures were 6.69% and 11.3%.
The corresponding values for `COc1ccc(NS(=O)(=O)c2ccc(NC(=S)NC(=O)CC(C)C)cc2)cc1` are 12.6% and 12.8%.
For `c1ccc(C2CNCc3c2ccc2ccccc32)cc1` (stereo not given), the activation in [11] was 15.8%; in assay [12], 6.47%.
Consider `N#Cc1c(N)nc2c3c(sc(=N)c2c1N)NC(=O)CC3c1ccccc1Cl` (stereo not given), for which, in [4], the activation (reported as inhibition) was -9.26%. Also, in assay [5], the inhibition was -7.41%.
For the compound `CC(CO)(CO)NC(=O)c1ccc(=O)[nH]n1`, the activation in assay [11] was -0.33%; in [12], 0.63%.
`CC1=C/C(=N\OS(=O)(=O)c2ccccc2)C=CC1=O`: the results for the inhibition in assay [14], in [15] and in assay [6] were 90% (active), 83.7% (active) and 7.61%, respectively.
With `Cn1c(SCC(=O)N/N=C/c2ccc(O)c(O)c2)nc2ccccc21`, the inhibition in assay [6] was 3.76%; in assay [1] it was 72.4% (active); in [16], 14.6%.
For `CCCCCCCCCCOC(=O)Cn1c(COc2cccc(OC)c2)[n+](C)c2ccccc21`, the activation in assay [11] is 12%; in assay [12], 14.7%.
For `COc1ccc(Cl)cc1NC(=O)NCC1CCN(Cc2ccccc2F)CC1` the same measures were 7.35% and 6.95%.
Turning to `NC(=O)C1=C[C@H](c2csc3ccccc23)C[C@H](OCc2ccc(CO)cc2)O1`, the activation in assay [11] is 17.8%; in assay [12], 10.2%.
The corresponding values for `COc1cc(C(CCN2CCN(c3ccccc3)CC2)c2c(OC)cc(OC)c3ccc(=O)oc23)cc(OC)c1OC` (stereo not given) are -0.33% and 0.28%.
The corresponding values for `O=C(NNC(=S)NC(=O)c1cn(-c2ccccc2)nc1-c1ccccc1)c1ccncc1` are 4.81% and 9.53%.
With `COc1cccc(CNCCc2c[nH]c3ccccc23)c1OCc1ccccc1F`, the values for the activation in [11] and in assay [12] were 14.2% and 12.1%, respectively.
As for `CC1=CC2=NC(=O)/C(=C/c3coc4ccccc4c3=O)C(=N)N2O1`, the activation in assay [11] is 40% (active); in [12], 36.5% (active).
With `CC(C)c1ccc(C2C(C(=O)c3ccco3)=C(O)C(=O)N2CC2CCCO2)cc1` (stereo not given), the activation (reported as inhibition) in assay [4] is -0.08%. The inhibition in [5] is 1.84%.
In the case of `CCCc1ccc(OCC(=O)NNC(=S)NC(=O)c2ccco2)cc1`, the figures for the activation in [11] and in assay [12] were 13.2% and 20.2%, respectively.
